PubChem BioAssay AID1159580 (chemical genetic matrix, 2015)
Where “and” joins values, the source holds several entries; their conditions need not be identical. Equal values may be shown once. Among all 5,500 compounds or so, about 2,000 (36%) were called active. About 18% were inconclusive and are not listed. Rule as the data show it: active = normalized growth mostly below about 0.91 (no sharp cut-off); inconclusive = no clear call, values can overlap the other calls; inactive = mostly above about 0.92. The list shows a part of the results.

Assay: chemical genetic growth profiling, strain panel (AID 1159580);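 also: tested at 20 µM; growth read once vehicle control cultures reached saturation at 30 °C; 1 = growth at the plate median or of vehicle wells; lower values mean less growth of the strain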
Settings: S. cerevisiae deletion strains, growth OD

Measured: normalized growth

CCCC(C)(COC(N)=O)COC(=O)NC(C)C (stereo unspecified)
inactive: locus YAL021C, strain ccr4, active compounds read low 1 | locus YAL026C, strain drs2, active compounds read low 0.99 | locus YAL030W, strain snc1, active compounds read low 0.98 | locus YAL040C, strain CLN3, active compounds read low 0.989 | locus YBL061C, strain skt5, active compounds read low 1 | locus YBR009C, strain hhf1, active compounds read low 0.983 | locus YBR021W, strain FUR4, active compounds read low 0.991 | locus YBR023C, strain chs3, active compounds read low 1.01 | locus YBR171W, strain sec66, active compounds read low 1 | locus YBR229C, strain ROT2, active compounds read low 0.954 | locus YBR231C, strain swc5, active compounds read low 1.01 | locus YBR279W, strain paf1, active compounds read low 1 | locus YCL011C, strain gbp2, active compounds read low 0.996 | locus YCL016C, strain dcc1, active compounds read low 0.985 | locus YCL029C, strain bik1, active compounds read low 0.977 | locus YCL061C, strain MRC1, active compounds read low 1 | locus YCL069W, strain vba3, active compounds read low 0.992 | locus YCR088W, strain abp1, active compounds read low 0.998 | locus YDL005C, strain med2, active compounds read low 1 | locus YDL035C, strain GPR1, active compounds read low 0.951 | locus YDL040C, strain nat1, active compounds read low 1 | locus YDL074C, strain BRE1, active compounds read low 0.974 | locus YDL101C, strain DUN1, active compounds read low 0.982 | locus YDL134C, strain PPH21, active compounds read low 0.965 | locus YDL185W, strain tfp1, active compounds read low 0.945 | locus YDL192W, strain arf1, active compounds read low 0.965 | locus YDR001C, strain nth1, active compounds read low 0.974 | locus YDR069C, strain doa4, active compounds read low 1.01 | locus YDR101C, strain arx1, active compounds read low 0.983 | locus YDR137W, strain rgp1, active compounds read low 0.966 | locus YDR150W, strain NUM1, active compounds read low 0.983 | locus YDR159W, strain sac3, active compounds read low 0.986 | locus YDR162C, strain NBP2, active compounds read low 0.94 | locus YDR195W, strain ref2 1 | locus YDR297W, strain sur2, active compounds read low 0.991 | locus YDR318W, strain mcm21, active compounds read low 0.979 | locus YDR334W, strain swr1, active compounds read low 0.979 | locus YDR335W, strain msn5, active compounds read low 0.989 | locus YDR363W, strain ESC2, active compounds read low 0.976 | locus YDR388W, active compounds read low 0.979 | locus YDR392W, strain spt3, active compounds read low 0.952 | locus YDR502C, strain sam2, active compounds read low 0.984 | locus YEL003W, strain gim4, active compounds read low 0.986 | locus YEL037C, strain rad23, active compounds read low 0.993 | locus YEL061C, strain CIN8 (second series), active compounds read low 0.975 | locus YEL061C, strain CIN8, active compounds read low 0.982 | locus YER002W, strain NOP16, active compounds read low 0.995 | locus YER015W, strain faa2, active compounds read low 1.01 | locus YER016W, strain bim1, active compounds read low 0.986 | locus YER110C, active compounds read low 0.964 | locus YER111C, strain swi4, active compounds read low 0.973 | locus YER155C, strain BEM2 (second series), active compounds read low 1.04 | locus YER155C, strain BEM2, active compounds read low 0.99 | locus YER167W, strain BCK2, active compounds read low 0.989 | locus YFR010W, strain ubp6, active compounds read low 0.985 | locus YGL078C, strain dbp3, active compounds read low 0.981 | locus YGL086W, strain mad1, active compounds read low 0.98 | locus YGL167C, strain pmr1, active compounds read low 0.991 | locus YGL173C, strain kem1, active compounds read low 0.993 | locus YGL227W, strain vid30, active compounds read low 0.987 | locus YGL240W, strain doc1, active compounds read low 1.02 | locus YGL248W, strain PDE1, active compounds read low 0.991 | locus YGL253W, strain hxk2, active compounds read low 0.978 | locus YGR078C, strain PAC10, active compounds read low 0.988 | locus YGR135W, strain pre9, active compounds read low 1 | locus YGR229C, strain SMI1, active compounds read low 0.971 | locus YGR252W, strain gcn5, active compounds read low 0.989 | locus YHR013C, strain ard1, active compounds read low 0.967 | locus YHR027C, strain rpn1, active compounds read low 1.01 | locus YHR030C, strain SLT2, active compounds read low 0.992 and 0.979 | locus YHR079C, strain IRE1 (second series), active compounds read low 0.989 | locus YHR079C, strain IRE1, active compounds read low 0.974 | locus YHR094C, strain hxt1, active compounds read low 0.969 | locus YHR129C, strain ARP1, active compounds read low 0.988 | locus YHR142W, strain chs7, active compounds read low 0.982 | locus YHR200W, strain rpn10, active compounds read low 0.967 | locus YIL066C, strain RNR3, active compounds read low 0.975 | locus YIL073C, strain SPO22, active compounds read low 0.981 | locus YIL125W, strain kgd1, active compounds read low 0.969 | locus YIR030C, strain dcg1, active compounds read low 0.978 | locus YJL092W, strain hpr5, active compounds read low 0.988 | locus YJL095W, strain BCK1 (second series), active compounds read low 0.998 | locus YJL095W, strain BCK1, active compounds read low 1.02 and 0.977 | locus YJL115W, strain asf1, active compounds read low 0.962 | locus YJL129C, strain trk1, active compounds read low 0.983 | locus YJL134W, strain LCB3, active compounds read low 0.976 | locus YJL154C, strain vps35, active compounds read low 0.992 | locus YJL164C, strain tpk1, active compounds read low 0.966 | locus YJL166W, strain qcr8, active compounds read low 1.01 | locus YJL168C, strain set2, active compounds read low 0.981 | locus YJL187C, strain SWE1 (second series), active compounds read low 0.987 | locus YJR043C, strain POL32, active compounds read low 0.965 | locus YJR066W, strain TOR1, active compounds read low 0.965 | locus YJR075W, strain HOC1, active compounds read low 0.997 | locus YKL009W, strain mrt4, active compounds read low 1.03 | locus YKL068W, active compounds read low 0.971 | locus YKL085W, strain MDH1 (second series), active compounds read low 0.982 | locus YKL085W, strain MDH1, active compounds read low 0.982 | locus YKL160W, strain elf1, active compounds read low 1 | locus YKR001C, strain vps1, active compounds read low 0.97 | locus YKR026C, strain gcn3, active compounds read low 0.989 | locus YKR091W, strain srl3, active compounds read low 0.97 | locus YLL001W, strain dnm1, active compounds read low 1.02 | locus YLL026W, active compounds read low 1 | locus YLL041C, strain sdh2, active compounds read low 1.01 | locus YLR027C, strain aat2, active compounds read low 0.993 | locus YLR039C, strain RIC1, active compounds read low 0.974 | locus YLR058C, strain SHM2, active compounds read low 0.978 | locus YLR102C, strain apc9, active compounds read low 0.982 | locus YLR113W, strain HOG1, active compounds read low 0.978 | locus YLR221C, strain rsa3, active compounds read low 1.01 | locus YLR258W, strain gsy2, active compounds read low 0.986 | locus YLR262C, strain YPT6 (second series), active compounds read low 0.991 | locus YLR262C, strain YPT6, active compounds read low 0.911 | locus YLR268W, strain sec22, active compounds read low 0.969 | locus YLR320W, strain mms22, active compounds read low 0.985 | locus YLR330W, strain CHS5, active compounds read low 0.985 | locus YLR342W, strain FKS1 (second series), active compounds read low 0.995 | locus YLR342W, strain FKS1, active compounds read low 1.02 | locus YLR357W, strain rsc2, active compounds read low 0.949 | locus YLR370C, strain arc18, active compounds read low 1.01 | locus YLR371W, strain rom2, active compounds read low 0.959 | locus YLR384C, strain iki3, active compounds read low 1 | locus YLR418C, strain cdc73, active compounds read low 1.01 | locus YML016C, strain PPZ1, active compounds read low 0.986 | locus YML032C, strain rad52, active compounds read low 0.97 | locus YML120C, strain ndi1, active compounds read low 1 | locus YML124C, strain tub3, active compounds read low 0.986 | locus YMR058W, strain fet3, active compounds read low 0.973 | locus YMR078C, strain ctf18, active compounds read low 0.964 | locus YMR125W, strain sto1, active compounds read low 0.975 | locus YMR129W, active compounds read low 0.985 | locus YMR205C, strain PFK2, active compounds read low 1 | locus YMR223W, strain ubp8, active compounds read low 1 | locus YMR231W, strain pep5, active compounds read low 0.999 | locus YMR263W, strain SAP30, active compounds read low 0.99 | locus YMR307W, strain GAS1, active compounds read low 0.942 | locus YNL067W, strain RPL9B, active compounds read low 0.992 | locus YNL071W, strain lat1, active compounds read low 1 | locus YNL128W, strain TEP1, active compounds read low 0.97 | locus YNL153C, strain GIM3, active compounds read low 0.995 | locus YNL175C, strain NOP13, active compounds read low 0.988 | locus YNL183C, strain NPR1, active compounds read low 0.925 | locus YNL197C, strain WHI3, active compounds read low 0.95 | locus YNL209W, strain ssb2, active compounds read low 0.983 | locus YNL224C, strain SQS1, active compounds read low 0.996 | locus YNL233W, strain BNI4, active compounds read low 1 | locus YNL248C, strain rpa49, active compounds read low 0.921 | locus YNL250W, strain rad50, active compounds read low 0.961 | locus YNL271C, strain bni1, active compounds read low 0.979 | locus YNL298W, strain CLA4, active compounds read low 0.972 | locus YNL307C, strain MCK1, active compounds read low 0.979 | locus YNL322C, strain KRE1 (second series), active compounds read low 1.01 | locus YNL322C, strain KRE1, active compounds read low 0.995 | locus YNR049C, strain mso1, active compounds read low 0.986 | locus YNR052C, strain pop2, active compounds read low 0.974 | locus YOL012C, strain htz1 1.03 | locus YOL147C, strain pex11, active compounds read low 0.991 | locus YOR001W, strain rrp6, active compounds read low 1.02 | locus YOR061W, strain CKA2, active compounds read low 0.962 | locus YOR069W, strain VPS5, active compounds read low 0.984 | locus YOR070C, strain gyp1, active compounds read low 0.992 | locus YOR080W, strain dia2, active compounds read low 1.01 | locus YOR083W, strain WHI5 (second series), active compounds read low 0.975 | locus YOR083W, strain WHI5, active compounds read low 1.03 | locus YOR106W, strain vam3, active compounds read low 1.02 | locus YOR136W, strain idh2, active compounds read low 0.973 | locus YOR144C, strain elg1, active compounds read low 0.984 | locus YOR184W, strain ser1, active compounds read low 0.965 | locus YOR231W, strain MKK1, active compounds read low 0.981 | locus YOR265W, strain rbl2, active compounds read low 1 | locus YOR270C, strain vph1, active compounds read low 0.968 | locus YOR290C, strain snf2, active compounds read low 0.982 | locus YOR316C, strain cot1, active compounds read low 0.948 | locus YPL051W, strain arl3, active compounds read low 1.02 | locus YPL055C, strain LGE1, active compounds read low 0.988 | locus YPL078C, strain atp4, active compounds read low 1.01 | locus YPL106C, strain sse1, active compounds read low 0.984 | locus YPL240C, strain hsp82, active compounds read low 1 | locus YPL241C, strain CIN2, active compounds read low 0.999 | locus YPL256C, strain CLN2, active compounds read low 0.965 | locus YPR119W, strain clb2, active compounds read low 0.977 | locus YPR141C, strain kar3, active compounds read low 0.956 | locus YPR163C, strain tif3, active compounds read low 0.975 | locus YPR167C, strain met16, active compounds read low 0.985 | strain wtn01, active compounds read low 0.996
